From PubChem
A549 tox: kills or reduces viability of A549 cells in Nrf2 counter-screen; A549 ARE-Fluc cells, CellTiter-Fluor viability, 18-24 h; actives 0.16% (n = 390,000); AID 504648; Potency, µM (series often up to 46 µM), for the others: at the highest dose activity change, negative = cytotoxicity, most hits filed as inhibitors; further: on the % scale 0 is the no-effect control and ±100 the full control effect
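Cytotoxicity counterscreen: CellTiter-Fluor fluorescence was measured in A549 ARE_Fluc cells after 18-24 h of compound exposure in a concentration series. The subsequent BugLite luminescent read reports ARE-luciferase activity.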
Nrf2 inh: blocks Nrf2 signaling; A549 ARE-Fluc reporter, luciferase luminescence, 18-24 h; Potency, µM (highest dose often 46 µM), inactives show at the top dose activity change, negative = inhibition, usual class: inhibitors; actives 2.1% (n = 360,000); further: on the % scale 0 is the no-effect control and ±100 the full control effect; nearly all actives have a fitted effect of over 60% in size
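Reporter: ARE-Fluc in A549. Exposure: 18-24 h, 37 °C, 5% CO2, 5% FBS OPTI-MEM. Readouts: fluorescent cytotoxicity (CellTiter-Fluor), then luminescent Nrf2 signal after BugLite.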
GALK inh: galactokinase (human) inhibition. P51570. Purified GALK, Kinase-Glo residual ATP luminescence. Potency, µM (series often up to 57.5 µM), for the others: top-dose activity change, negative = inhibition, actives largely listed as inhibitors. actives 0.007% (n = 270,000). AID 1868; further: on the % scale 0 is the no-effect control and ±100 the full control effect
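Kinase-Glo Plus luminescence measured ATP left after a 1 h room-temperature reaction. The reaction used 5 nM GALK, 100 uM galactose and 35 uM ATP at pH 8.0 (20 mM HEPES, 5 mM MgCl2, 60 mM NaCl, 1 mM DTT, 0.01% BSA).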
TrxR1 substrate: is turned over as a substrate by rat TrxR1. Potency, µM (series often up to 114 µM), without a hit: at the highest dose activity change, negative = substrate turnover. actives 0.01% (n = 390,000). AID 588456. O89049. purified TrxR1 substrate turnover, NADPH consumption readout; further: on the % scale 0 is the no-effect control and ±100 the full control effect; nearly all actives have a fitted effect of over 50% in size
Target sequence (O89049 whole entry, looked up): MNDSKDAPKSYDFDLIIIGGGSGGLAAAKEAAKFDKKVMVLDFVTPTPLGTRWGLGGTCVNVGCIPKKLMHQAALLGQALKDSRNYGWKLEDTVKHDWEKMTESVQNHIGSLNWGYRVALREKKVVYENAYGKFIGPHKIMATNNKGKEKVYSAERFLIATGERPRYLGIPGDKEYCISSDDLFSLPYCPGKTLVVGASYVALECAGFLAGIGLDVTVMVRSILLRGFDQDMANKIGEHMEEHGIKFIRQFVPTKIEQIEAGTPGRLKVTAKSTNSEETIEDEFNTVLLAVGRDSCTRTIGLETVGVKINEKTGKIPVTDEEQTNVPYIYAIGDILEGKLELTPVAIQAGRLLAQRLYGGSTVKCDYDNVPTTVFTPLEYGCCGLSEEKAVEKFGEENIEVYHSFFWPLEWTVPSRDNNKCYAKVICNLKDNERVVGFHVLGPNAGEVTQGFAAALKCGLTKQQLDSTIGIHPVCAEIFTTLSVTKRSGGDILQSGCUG
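Rat TrxR1, dispensed at 90 nM, was prereduced with 400 uM NADPH (final) for 5 min at ~22 deg C, then incubated with compound 15 min before 400 uM selenite. A first-read NADPH fluorescence drop versus no-compound background flagged substrates.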
Nrf2 activator: Nrf2 pathway activation; AREc32 ARE-luciferase reporter (MCF7-derived line), luminescence, 24 h; AID 624171; actives 0.31% (n = 410,000); Potency, µM (top dose mostly 46.1 µM), for inactives: at the highest dose activation, most hits filed as activators; further: % of control where 0% means no effect; nearly all actives have a fitted effect of over 65% in size
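Each well held 1000 AREc32 cells, which were incubated with compound for 24 hr at 37 deg C after overnight attachment, and ARE reporter activity was quantified by firefly luciferase luminescence.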
rTrxR1 inhibitor: rat TrxR1 inhibition; recombinant rTrxR1, NADPH fluorescence consumption, selenite substrate; Potency, µM (highest dose often 114 µM), for the others: top-dose activity change, negative = inhibition, usual class: inhibitors; actives 1% (n = 390,000); further: on the % scale 0 is the no-effect control and ±100 the full control effect; nearly all actives have a fitted effect of over 65% in size
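Rat TrxR1 (90 nM in the dispensed reagent) was pre-reduced with 400 uM NADPH for 5 min at room temperature, then incubated with compound for 15 min. After 400 uM selenite was added, NADPH fluorescence (Ex 340/Em 450 nm) was followed for 8 min.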
* marks the source's active call; other numbers are inactive results; ? = inconclusive; · = no result given; [ ] = remark or other dose. Rows were chosen to be rich in hits. Some 3% of all compounds tested hit in one or more screens of this group. The call rests on the fitted dose curve; in most records, active means well fitted curve in the direction sought with a large enough effect; inconclusive means small, poorly fitted or top-dose-only effect, or another doubt; inactive means no such curve, though single readings can be large; an effect the other way counts as inactive or inconclusive. Potency means the concentration at half of the fitted maximal effect.

SMILES | A549 tox | Nrf2 inh | GALK inh | TrxR1 substrate | Nrf2 activator | rTrxR1 inhibitor
CCn1c2c(c(=N)c3ccccc31)CCC2 | -9.7% | 13µM* | 6.4% | 11.3%[57.1 µM] | 0.0% | -4.7%[57.1 µM]
O=S(=O)(c1ccc(NC(=S)N/N=C/c2c3ccccc3cc3ccccc23)cc1)N1CCOCC1 | -6.7% | 9.2µM* | -0.4% | -4.8% | 4.8% | 8.0%
COc1ccc2c([N+](=O)[O-])c(Cl)[nH]c2c1 | -2.3% | -17.4% | -3.1% | -0.9% | 3.1% | 14.1µM*
COc1cccc(C(=O)Nc2cccc(C(=O)OCc3cc(=O)n4c5c(sc4n3)CCCC5)c2)c1 | 1.8% | · | · | 4.1%[57.1 µM] | -0.3% | 24.8%[57.1 µM]
C[n+]1c2n(c3ccccc31)N=C(c1cc(C(C)(C)C)c(O)c(C(C)(C)C)c1)CS2 | ? | 18.4µM* | 8.3% | 3.2%[57.1 µM] | -1.9% | 12.4%[57.1 µM]
O=C(O)c1ccccc1-c1c2cc(I)c(=O)c(I)c-2oc2c(I)c(O)c(I)cc12 | 9.2µM* | -26.9% | · | -10.3% | -0.7% | -24.0%
Cc1nc2ccccn2c(=O)c1NC(=O)c1ccccc1Cl | 8.5% | · | · | 6.6%[57.1 µM] | 26.0% | 16.7%[57.1 µM]
O=C(CC(=O)c1ccccc1)Nc1cccc([N+](=O)[O-])c1 | · | · | · | · | 13.1% | ·
Cc1cc(Cn2cnc3c(cnn3C(C)(C)C)c2=O)ccc1F | · | · | · | 1.0% | · | 13.3%
CN=c1sc2c(n1C)C(=O)c1ccccc1C2=O | ? | 20.6µM* | · | -19.9% | 5.5% | ?
CCC(CO)Oc1cc(NCc2ccc(O)cc2)c2ncn(C(C)C)c2c1 (stereo not given) | -0.8% | -12.8% | · | 0.6% | 3.1% | ?
Cc1ccccc1C(=O)NNC(=S)Nc1cccc(C(F)(F)F)c1 | ? | 11.6µM* | 0.1% | 8.2%[57.1 µM] | -1.7% | ?
CCc1nn(Cc2cc(C)ccc2C)c(=O)c2cc3cc(C)ccc3n12 | -1.4% | 3.7% | · | 1.5% | -0.2% | 4.5%
Cn1c(=O)n(C)c2cc(NC(=O)CCl)ccc21 | ? | 18.4µM* | -0.7% | 0.8% | ? | 50.1µM*
CCOc1ccc(S(=O)(=O)Nc2nc3ccccc3nc2N2CCN(C)CC2)cc1 | 4.3% | · | -3.0% | 9.9%[57.1 µM] | 3.7% | -4.5%[57.1 µM]
COc1ccc2oc(=O)cc(CN3CCN(C(=O)c4ccccc4Br)CC3)c2c1 | 4.6% | 7.2% | · | 0.2% | 12.2% | 0.8%
COc1ccccc1N1CCN(Cc2ccc(O)c3ncccc23)CC1 | 7.3% | 0.6% | -0.3% | -9.4% | ? | -14.3%
COc1ccc(-c2cc(-c3c(O)c(OC)c4occc4c3OC)[nH]n2)cc1OC | ? | 13µM* | -0.2% | -1.0% | 9.1% | -4.4%
Fc1cccc(Cl)c1/C=N/Nc1ccccn1 | 7.4% | ? | 1.1% | -2.7%[57.1 µM] | ? | -1.8%[57.1 µM]
COc1ccc(S(=O)(=O)NCCS(=O)(=O)N2CCN(c3ccccc3)CC2)cc1OC | 18.3% | · | · | 4.2%[57.1 µM] | 0.0% | 18.5%[57.1 µM]
O=C(Cc1cccs1)N/N=C/C=C/c1ccco1 | 12.1% | 13.3% | · | -14.4% | 12.6µM* | 44.7µM*
CCc1ccc(NC(=O)Cc2csc(COc3cccc(C)c3)n2)cc1 | -0.3% | -5.3% | · | 2.1% | 0.5% | 14.1%
CC(=O)NN1C(=O)/C(=C\c2ccccc2)SC1=S | 5.0% | 0.0% | -5.0% | -3.8%[57.1 µM] | ? | -9.5%[57.1 µM]
Cc1cccn2c(=O)c3cc(C(=O)NCCN4CCOCC4)c(=N)n(Cc4ccc(F)cc4)c3nc12 | ? | 16.4µM* | -1.6% | 118.5% | -0.7% | -28.0%
O=C1c2cccc3c([N+](=O)[O-])ccc(c23)C(=O)N1O | -13.3% | ? | 1.2% | -3.9%[57.1 µM] | 12.6µM* | ?
CC(C)NC(=O)c1ccc(-n2c(-c3ccccc3)cc3c2CCCCC3)cc1 | -18.2% | ? | · | 7.6%[11.4 µM] | 12.6µM* | 8.0%
COc1cccc(C(=O)Nc2cc(Cl)c(O)c(Cl)c2)c1 | 2.3% | 6.4% | 1.0% | -9.1% | 3.98µM* | -15.1%
